The values that follow come from PubChem BioAssay AID382 (SGCOxCompounds, 2006).

Calls of active or inactive are those of the source. No rule for the calls is given here.

The target of the first assay is Dual specificity protein kinase CLK1 (Homo sapiens) (UniProt P49759). The assay is described as follows: CLK1 binders by thermal stabilization, biophysical, recombinant human kinase, DSF (AID 382). The note with it: at 10 µM, protein 2 µM, buffer 10 mM HEPES, NaCl 150 mM, hits give high values.
Dual specificity protein kinase CLK1 (Homo sapiens), sequence (P49759 whole entry, looked up): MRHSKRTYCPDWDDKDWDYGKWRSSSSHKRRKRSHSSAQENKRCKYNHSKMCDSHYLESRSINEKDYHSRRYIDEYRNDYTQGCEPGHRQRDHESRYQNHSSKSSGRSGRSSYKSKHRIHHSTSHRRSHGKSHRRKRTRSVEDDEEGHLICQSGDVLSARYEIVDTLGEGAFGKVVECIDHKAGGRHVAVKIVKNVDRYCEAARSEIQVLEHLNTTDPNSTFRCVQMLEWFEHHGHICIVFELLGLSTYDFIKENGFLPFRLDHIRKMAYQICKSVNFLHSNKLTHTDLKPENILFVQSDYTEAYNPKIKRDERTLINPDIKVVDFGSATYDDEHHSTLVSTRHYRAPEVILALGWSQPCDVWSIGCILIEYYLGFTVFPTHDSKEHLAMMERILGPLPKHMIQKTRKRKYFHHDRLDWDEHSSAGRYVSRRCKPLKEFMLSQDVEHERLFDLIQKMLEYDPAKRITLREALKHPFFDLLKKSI
For the compound `O=C1C(=O)C(c2ccc(O)cc2)Oc2cc(O)cc(O)c21` (stereo unspecified), the Tm shift was 4.8 Celsius (active).
Regarding `O=Nc1c(-c2c(O)[nH]c3ccc(S(O)(O)O)cc23)[nH]c2ccccc12`, the Tm shift is 3.64 Celsius (active).
On the same count and under the same terms, next, `N=C(N)SCCCn1cc(C2=C(c3c[nH]c4ccccc34)C(=O)NC2=O)c2ccccc21`: 10.3 Celsius (active).
Consider `O=c1cc(-c2ccccc2)oc2cc(O)cc(O)c12`, for which the Tm shift is 5.03 Celsius (active).
For the compound `O=C1C(=O)C(c2cc(O)c(O)c(O)c2)Oc2cc(O)cc(O)c21` (stereo unspecified), the Tm shift is 6.4 Celsius (active).
In the case of `O=C1C(=O)C(c2cccc(O)c2)Oc2ccccc21` (stereo unspecified), the Tm shift is 3.88 Celsius (active).

The assay is the same for the next values; noted with them: at 10 µM, protein 2 µM, buffer 10 mM HEPES, NaCl 150 mM, with 50 mM Arg/Glu, hits give high values.
In the case of `CCC(CO)Nc1ccc2ncc(-c3ccc(O)cc3)n2n1` (stereo unspecified), the Tm shift was 7.54 Celsius (active).
Consider `CC(C)[C@@H](CO)Nc1ccc2ncc(-c3ccc(C#N)cc3)n2n1`, for which the Tm shift is 5.84 Celsius (active).
For `Clc1cccc(Nc2ccn3ncc(-c4ccc5c(c4)OCO5)c3n2)c1`, the Tm shift is 6.85 Celsius (active).
`FC(F)(F)Oc1cccc(-c2cnc3ccc(NC4CCOCC4)nn23)c1`: the Tm shift was 5.17 Celsius (active).
Same read-out and setting: in the case of `CCN1/C(=C/C(C)=O)Sc2ccc(OC)cc21` it was 6.91 Celsius (active).
